Shown are actives, neighbours in structure and some others; about 21% of the full set was active somewhere.
Shiga toxin inh: Shiga toxin inhibition; Vero cells, Shiga toxin protein synthesis inhibition reporter; inhibition, % at 38.7 µM; 290,000 compounds, 9.2% hits; in the data active = inhibition mostly above about 28%, no sharp cut-off; inactive = mostly below about 43%; note: 0% is about no effect
CHX counter: counter-screen hit for Shiga toxin inhibitors, cycloheximide; cell reporter, cycloheximide protein synthesis inhibition counterscreen; AID 2314; 300,000 compounds, 12% hits; max response, %; in the data active = max response mostly above about 13%, no sharp cut-off; inactive = mostly below about 14%; note: read at 38.3 µM for the half of the compounds with a filed dose; 0% is about no effect
Pf growth 48h: P. falciparum growth inhibition at 48 hours (one generation); P. falciparum luciferase growth in erythrocytes, 48 h; Potency, µM (top dose mostly 28.7 µM), inactives show at the top dose activity change, negative = inhibition, most hits filed as inhibitors; 310,000 compounds, 5.9% hits; AID 504832; note: potency is the fitted concentration of half-maximal effect; % is set by controls: 0 for no effect and ±100 for the full control effect
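Firefly luciferase activity from engineered P. falciparum reports growth; inhibitors lower the luminescent signal. Cultures contained 2% hematocrit erythrocytes at 0.1% final parasitemia.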
NS1 inh: inhibitors of influenza NS1 protein function | Potency, µM (doses to about 46.1 µM), for inactives: at the top dose activity, positive = more growth | 270,000 compounds, 0.4% hits | AID 2326; calls by dose curve; note: potency is the fitted concentration of half-maximal effect; actives are rising curves; nearly all actives have a fitted effect of over 50% in size
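Growth recovery, yeast-based: influenza A NS1 expressed in S. cerevisiae causes slow growth, and suppressors are detected by OD600. The parent strain without NS1 is used as positive control.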
Pf growth 96h: P. falciparum growth inhibition at 96 hours; P. falciparum luciferase reporter growth, 96 h; Potency, µM (series often up to 28.7 µM), without a hit: at the top dose activity change, negative = inhibition, usual class: inhibitors; 320,000 compounds, 6.9% hits; AID 504834; note: potency is the fitted concentration of half-maximal effect; % is set by controls: 0 for no effect and ±100 for the full control effect
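Infected RBCs, 2% Hct / 0.05% parasitemia final; luciferase-reporter P. falciparum; cpd 96 h, 37 C, 5% CO2; luciferase detection reagent; luminescence.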
* = called active by the depositor. Unless noted, calls come from the whole dose curve; as a rule, active = well fitted inhibition curve with a large enough effect; inconclusive = small, poorly fitted or top-dose-only effect, or another doubt; inactive = no such curve, though single readings can be large or run the other way.

Results for Cc1cccc(N(Cc2cc3ccc(C)cc3[nH]c2=O)C(=O)c2ccco2)c1 ?
Shiga toxin inh: -2; CHX counter: -1; Pf growth 48h: inconclusive; NS1 inh: 3%; Pf growth 96h: 10µM*

How did Oc1ccccc1-c1nc(NCc2ccccc2)c2ccccc2n1 do in these assays?
Shiga toxin inh: -5; CHX counter: -2; Pf growth 48h: inconclusive; NS1 inh: 5%; Pf growth 96h: inconclusive

Results for CN1C(=O)C(O)(CC(=O)c2cccc(-n3cccc3)c2)c2ccccc21 (centres undefined) ?
Shiga toxin inh: 8; CHX counter: 2; Pf growth 48h: 9.3µM*; NS1 inh: -9%; Pf growth 96h: -2%

Results for COc1ccc(-c2cc(-c3ccccc3)nc(N3CCCC3)n2)cc1OC ?
Shiga toxin inh: -3; CHX counter: -2; Pf growth 48h: 9.3µM*; NS1 inh: 12%; Pf growth 96h: 0%

Results for C=C(C)c1cccc(C(C)(C)NC(=O)N2CCCC2)c1 ?
Shiga toxin inh: -9; CHX counter: 1; Pf growth 48h: -12%; NS1 inh: 7%; Pf growth 96h: 13µM*

What do the screens show for `CCn1cc(CN2CCc3c([nH]c4ccccc34)C2c2ccc(F)c(OC)c2)c(C)n1` (centres undefined)?
Shiga toxin inh: 4; CHX counter: 3; Pf growth 48h: 12µM*; NS1 inh: -1%; Pf growth 96h: inconclusive

What do the screens show for `CS(=O)(=O)c1ccc(-c2nnn(CC(=O)N3CCCCC3)n2)cc1`?
Shiga toxin inh: -2; CHX counter: 1; Pf growth 48h: 2%; NS1 inh: 5%; Pf growth 96h: 12µM*

How did CCCCNC(=O)O[C@H]1C[C@@H]2CCN3C(=O)CCC[C@H]([C@H]1Cc1ccccc1)[C@H]23 do in these assays?
Shiga toxin inh: 7; CHX counter: -1; Pf growth 48h: 2%; NS1 inh: 1%; Pf growth 96h: -14%

How did Cc1ccc(OCC(=O)N/N=C\c2cccs2)c([N+](=O)[O-])c1 do in these assays?
Shiga toxin inh: 37*; CHX counter: 39*; Pf growth 48h: 0%; NS1 inh: -2%; Pf growth 96h: 27%

How did Cc1cccc(NC(=O)c2ccc(CN3CCN(Cc4ccccc4)CC3)cc2)c1 do in these assays?
Shiga toxin inh: 36; CHX counter: 27*; Pf growth 48h: inconclusive; NS1 inh: 4%; Pf growth 96h: 15%

Results for C[C@H](NC(=O)c1ccc2ccccc2c1)C(=O)N1CCC2(CC1)NCCc1[nH]cnc12 ?
Shiga toxin inh: 8; CHX counter: -4; Pf growth 48h: -3%; NS1 inh: -6%; Pf growth 96h: 22%

How did O=S(=O)(c1ccc(S(=O)(=O)N(Cc2ccc(F)cc2)C2CCCC2)cc1)N1CCCC1 do in these assays?
Shiga toxin inh: -2; CHX counter: -7; Pf growth 48h: 13µM*; NS1 inh: -19%

Results for CCOc1ccc(NC(=S)Nc2ccc(OCC)cc2)cc1 ?
Shiga toxin inh: 24; CHX counter: -2; Pf growth 48h: -19%; NS1 inh: 0%; Pf growth 96h: inconclusive

How did O=c1[nH]c(O)c(C=Nc2ccc(Cl)cc2Cl)c(=O)[nH]1 do in these assays?
Shiga toxin inh: -2; CHX counter: -3; Pf growth 48h: -5%; NS1 inh: 0%; Pf growth 96h: 0%

What do the screens show for `CCOC(=O)C1=C(C)N(c2ccccc2)C(=O)/C1=C\c1ccco1`?
Shiga toxin inh: 3; CHX counter: 6; Pf growth 48h: 20%; NS1 inh: -8%; Pf growth 96h: inconclusive

Results for COc1nc(SC)nc(Cl)c1Cc1ccc(OC(C)C)cc1 ?
Shiga toxin inh: -2; CHX counter: 8; Pf growth 48h: -16%; NS1 inh: -24%; Pf growth 96h: 1µM*

How did COc1cccc(S(=O)(=O)N2CCN(S(=O)(=O)c3ccc4c(c3)OCCO4)CC2)c1 do in these assays?
Shiga toxin inh: -13; CHX counter: -6

Results for Cc1ccc(C)c(NC(=O)c2cnn3ccccc23)c1 ?
Shiga toxin inh: 66; CHX counter: 14*; NS1 inh: -92%; Pf growth 96h: -12%

What do the screens show for `COc1ccc(C(Nc2ccccn2)c2c(NC(=O)c3ccco3)sc(C)c2C)cc1OC` (centres undefined)?
Shiga toxin inh: 26; CHX counter: 22*; Pf growth 48h: inconclusive; NS1 inh: -3%; Pf growth 96h: 5.2µM*

Results for O=C(Nc1ccc(Cc2ccncc2)cc1)c1ccc(Br)o1 ?
Shiga toxin inh: 34; CHX counter: 15*; Pf growth 48h: -1%; NS1 inh: -49%

Assay outcomes: PubChem, National Center for Advancing Translational Sciences (NCATS)
